Each structure is given as a SMILES string. ± gives the standard deviation of the averaged measurements.

This assay has as its target T1, MurF (UniProt P11880).
T1 sequence (whole entry): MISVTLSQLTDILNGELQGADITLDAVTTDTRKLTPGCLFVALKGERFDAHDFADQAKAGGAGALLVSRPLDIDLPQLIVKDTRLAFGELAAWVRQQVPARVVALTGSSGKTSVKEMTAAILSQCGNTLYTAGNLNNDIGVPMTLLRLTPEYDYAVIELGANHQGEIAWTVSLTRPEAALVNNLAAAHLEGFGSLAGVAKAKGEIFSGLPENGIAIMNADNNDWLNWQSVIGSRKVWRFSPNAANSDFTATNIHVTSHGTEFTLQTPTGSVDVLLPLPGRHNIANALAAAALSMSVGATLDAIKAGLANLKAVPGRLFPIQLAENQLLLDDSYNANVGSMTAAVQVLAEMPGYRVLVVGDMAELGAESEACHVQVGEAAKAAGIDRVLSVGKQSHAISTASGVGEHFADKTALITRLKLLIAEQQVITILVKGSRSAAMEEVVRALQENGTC
As to the kind of experiment: relative enzymatic activity vs untreated control (fraction); higher = less inhibition. The note with it: 100 µM; incubation time: 2 h at 37 C. As for the experimental part: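 In vitro enzymatic inhibition assays (ProFoldin kits) for 12 purified essential E. coli enzymes or complexes, each treated with 218 active antibacterial compounds at 100 µM for 2 h at 37°C. Read-outs were fluorescence or absorbance (phosphate detection, dye binding), converted to activity via standard curves and expressed relative to untreated DMSO controls.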
With `C[CH2][Hg][S]c1ccccc1C(=O)[O-].[Na+]`, the relative enzymatic activity amounted to 0.982 ± 0.28.
Next, `O=[N+]([O-])c1ccc(N(CCO)CCO)c2c1no[n+]2[O-]`: 0.923 ± 0.15.
In the case of `O=C1C=C2C(=CCOC2O)O1` (centres undefined), the relative enzymatic activity was determined as 0.903 ± 0.18.
As to `CCCCCCCCCCCCCCCC[n+]1ccccc1.[Cl-]`, the relative enzymatic activity was found to be 0.0685 ± 0.0074.
The same measure for `CCCCCCCCCCCCCCCC[n+]1ccccc1`: 0.08 ± 0.011.
Next, `CN[C@H]1C[C@@H](N)[C@H](O)[C@@H](O[C@@H]2O[C@H](CO)[C@H](O)[C@@H]3O[C@@]4(O[C@H]23)O[C@H]([C@@H](N)CO)[C@H](O)[C@H](O)[C@H]4O)[C@@H]1O`: 1.17 ± 0.035; `Cc1c(N)nc([C@H](CC(N)=O)NC[C@@H](N)C(N)=O)nc1C(=O)N[C@H](C(=O)N[C@@H](C)[C@H](O)[C@@H](C)C(=O)N[C@@H](C(=O)NCCc1nc(-c2nc(C(=O)NCCC[S+](C)C)cs2)cs1)[C@@H](C)O)[C@@H](O[C@H]1O[C@H](CO)[C@H](O)[C@@H](O)[C@H]1O[C@H]1O[C@H](CO)[C@@H](O)[C@H](OC(N)=O)[C@@H]1O)c1c[nH]cn1`: 0.537 ± 0.75; `CN(C)[C@@H]1C(=O)[C@@H](C(N)=O)C(=O)[C@@]2(O)C(=O)[C@H]3C(=O)c4c(O)ccc(Cl)c4[C@@](C)(O)[C@H]3C[C@@H]12`: 1.2 ± 0.021.
Next, `COP(=S)(OC)Oc1cc(Cl)c(Cl)cc1Cl`: 1.05 ± 0.2; `Cn1ncnc2c(=O)n(C)c(=O)nc1-2`: 0.797 ± 0.21.
`Oc1cc(Cl)ccc1Oc1ccc(Cl)cc1Cl` returned a relative enzymatic activity of 1.12 ± 0.27.
Next, `CN1C(=O)[C@]23CC4=CC=C[C@H](O)[C@H]4N2C(=O)[C@@]1(CO)SS3`: 0.973 ± 0.26.
The same measure for `CC(=O)[O][Hg][c]1ccccc1`: 1.08 ± 0.26; for `CNC1C(O)C(OC2C(N)CC(N)C(OC3OC(C(C)O)C(O)C(O)C3N)C2O)OCC1(C)O` (centres undefined): 0.95 ± 0.18; for `Cc1nc2c(=O)n(C)c(=O)nc-2n(C)n1`: 0.965 ± 0.26.
The same measure for `CCCCCCCCCCCCCCCC[N+](C)(C)C.[Br-]`: 0.112 ± 0.021.
`CN(C)[C@@H]1C(=O)C(C(N)=O)=C(O)[C@@]2(O)C(O)=C3C(=O)c4c(O)cccc4[C@](C)(O)[C@H]3C[C@@H]12` gave a relative enzymatic activity of 0.983 ± 0.2.
The same measure for `Cc1c(N)nc([C@H](CC(N)=O)NC[C@@H](N)C(N)=O)nc1C(=O)N[C@H](C(=O)N[C@@H](C)[C@H](O)[C@@H](C)C(=O)N[C@@H](C(=O)NCCc1nc(-c2nc(C(=O)NCCC[S+](C)C)cs2)cs1)[C@@H](C)O)[C@@H](O[C@H]1O[C@H](CO)[C@H](O)[C@@H](O)[C@H]1O[C@H]1O[C@H](CO)[C@@H](O)[C@H](OC(N)=O)[C@@H]1O)c1cnc[nH]1`: 1.15 ± 0.074; for `CC(=O)Oc1ccc(Cl)c2cccnc12`: 0.983 ± 0.21; for `O=S(=O)(O)O.Oc1cccc2cccnc12`: 0.951 ± 0.29.
The molecule `[O-][n+]1ccccc1[S][Zn][S]c1cccc[n+]1[O-]` displayed a relative enzymatic activity of 0.973 ± 0.15.
Next, `O=[N+]([O-])C(Br)(CO)CO`: 0.946 ± 0.23; `CCn1cc(C(=O)[O-])c(=O)c2cc3c(cc21)OCO3.[K+]`: 0.962 ± 0.22.
Next, `CN(C)[C@@H]1C(=O)[C@H](C(N)=O)C(=O)[C@@]2(O)C(=O)[C@@H]3C(=O)c4c(O)cccc4[C@@](C)(O)[C@H]3C[C@@H]12`: 0.998 ± 0.19.
